Results filed as inconclusive are left out. Calls of active or inactive are those of the source. The call rests on the fitted dose curve; in most records, active means well fitted inhibition curve with a large enough effect; inconclusive means small, poorly fitted or top-dose-only effect; inactive means flat fitted curve, though single readings scatter.
What was measured:
Test in all cases: qHTS profiling for inhibitors of Plasmodium falciparum proliferation (AID 504749); further: nearly all actives have a fitted effect of over 60% in size
Conditions in all cases: P. falciparum in erythrocytes, SYBR Green DNA, 72 h; series mostly up to 28.7 µM
CP247 = test system: CP247
Summary of the method: (§1)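 SYBR Green fluorescence (ex 485 nm, em 535 nm) reports parasite DNA after 72 h compound exposure of infected red cells at 0.3% parasitemia, 2.5% hematocrit; signal normalized to 0.29 uM artemisinin and vehicle wells.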

CP250 = test system: CP250
Summary of the method: as §1

CP252 = test system: CP252
Summary of the method: as §1

CP256 = test system: CP256
Summary of the method: as §1

CP260 = test system: CP260
Summary of the method: as §1

CP262 = test system: CP262
Summary of the method: as §1

CP265 = test system: CP265
Summary of the method: as §1

CP268 = test system: CP268
Summary of the method: as §1

CP269 = test system: CP269
Summary of the method: as §1

CP286 = test system: CP286
Summary of the method: as §1

CP291 = test system: CP291
Summary of the method: as §1

CP297 = test system: CP297
Summary of the method: as §1

CP305 = test system: CP305
Summary of the method: as §1

CP315 = test system: CP315
Summary of the method: as §1

CP325 = test system: CP325
Summary of the method: as §1

CP329 = test system: CP329
Summary of the method: as §1

CP335 = test system: CP335
Summary of the method: as §1

DFO2036 = test system: DFO2036
Summary of the method: as §1

DIV14 = test system: DIV14
Summary of the method: as §1

CP266 = test system: CP266
Summary of the method: as §1

Measured: Potency
Potency means the concentration at half of the fitted maximal effect.

O=C(O)CCNC(=O)c1ccccc1
not listed: CP266
inactive: all other assays above

CCCCCCCCNC(C)C(O)c1ccc(SC(C)C)cc1 (configuration not stated)
active: CP247 0.891 µM | CP250 0.891 µM | CP252 0.794 µM | CP256 1 µM | CP260 0.355 µM | CP262 2.13 µM | CP265 1.12 µM | CP266 1.69 µM | CP268 1.51 µM | CP269 1.51 µM | CP286 1 µM | CP291 1.9 µM | CP305 2.69 µM | CP315 3.01 µM | CP325 3.01 µM | CP329 3.01 µM | CP335 0.601 µM | DIV14 0.675 µM

CC(C)(C)NC[C@H](O)COc1cccc2c1CCCC2=O
not listed: CP315 | DIV14
inactive: all other assays above

CCCCCCCCCCCCCC(=O)OC(C)C
not listed: CP297
inactive: all other assays above

CCOc1ccccc1C(N)=O
not listed: CP291
inactive: all other assays above

COc1cc(C(=S)N2CCOCC2)ccc1O
not listed: CP266
inactive: all other assays above

NCCNc1cccc2ccccc12
not listed: CP297 | CP335 | DFO2036 | DIV14
inactive: all other assays above

O=C1C(CCS(=O)c2ccccc2)C(=O)N(c2ccccc2)N1c1ccccc1 (configuration not stated)
not listed: CP315
inactive: all other assays above

OCCOCCN1CCN(C2=Nc3ccccc3Sc3ccccc32)CC1
not listed: DIV14 | CP266
inactive: all other assays above

O=C1C(O)=C(O)C(=O)C(O)=C1O
not listed: CP286 | CP297
inactive: all other assays above

O=C(NC1CCN(CCc2c[nH]c3ccccc23)CC1)c1ccccc1
not listed: CP286 | CP297 | CP335 | DIV14
inactive: all other assays above

CCOCCn1c(N2CCCN(C)CC2)nc2ccccc21
active: DIV14 7.57 µM
not listed: CP265 | CP268 | CP297 | CP305 | CP335 | DFO2036 | CP266
inactive: all other assays above

Cc1cc(-c2ccccc2)nnc1NCCN1CCOCC1
not listed: CP291 | CP325 | DIV14 | CP266
inactive: all other assays above

Cc1cccc(C)c1NC(=O)c1ccccc1C(=O)O
not listed: CP256
inactive: all other assays above

From PubChem BioAssay (NCATS)
